High-throughput results: PubChem BioAssay, Broad Institute
Pf Dd2 growth: P. falciparum Dd2 growth inhibition | SYBR Green, 72 h; stronger effect = lower value | activity change, % at 10 µM | 94,000 compounds, 2.3% hits | AID 1159554; in the data active = activity change below about -80%; inconclusive = no clear call, values can overlap the other calls
C diff HTS: blocks growth of Clostridium difficile. Clostridium difficile clinical isolate growth, OD600, 24 h; stronger effect = lower value. growth activity, negative = inhibition, % at 16 µg/mL (by protocol). 86,000 compounds, 0.25% hits. AID 1259249;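 active = mean growth activity at or below -80% and every replicate also at or below -80%; inconclusive = mean at or below -80% but some replicate above -80%; inactive = mean growth activity above -80%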;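 also: 0% = DMSO wells and -100% = levofloxacin 16 µg/mL wells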
T cruzi growth-1: T. cruzi proliferation inhibition; T. cruzi beta-gal in NIH3T3, GalScreen luminescence, 90 h; inhibition, % at 8.34 µM; 77,000 compounds, 5.9% hits; AID 624255;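 active = mean inhibition above about 93%, with at least 55% of replicates each passing it, limit read from the data, passing the limit was not always enough; inconclusive = only one of those two conditions holds; inactive = neither condition holds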
T cruzi growth-2: blocks T. cruzi growth in NIH3T3 host cells | shares compounds with T cruzi growth-1 | T. cruzi beta-gal in NIH3T3, GalScreen luminescence, 90 h | inhibition, % at 8.35 µM | 5,600 compounds, 72% hits;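 active = mean replicate inhibition above about 95% and at least 55% of replicates individually reaching it, limit read from the data; inconclusive = only one of the two criteria is met; inactive = neither criterion is met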
T cruzi growth-3: blocks T. cruzi growth in NIH3T3 host cells. shares compounds with T cruzi growth-1. T. cruzi beta-gal in NIH3T3, GalScreen luminescence, 90 h. inhibition, % at 2.09 µM. 5,600 compounds, 21% hits. AID 651740;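 active = mean inhibition above about 95%, with at least 55% of replicates also reaching it, limit read from the data; inconclusive = meets just one of the two conditions; inactive = meets neither condition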;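 also: plate controls were neutral control median for no effect and positive control median for full effect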
NIH3T3 tox: NIH/3T3 (mouse) viability loss | 5,600 compounds, 14% hits | NIH/3T3 viability, CellTiter-Glo ATP luminescence, 90 h | cytotoxicity (signal decrease), % at 8.35 µM | shares compounds with T cruzi growth-1;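 active = mean signal decrease across replicates above about 35% based on untreated-well scatter, with enough replicates individually passing, limit read from the data; inconclusive = no rule stated though some were filed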;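 also: 0% = median of neutral control wells and 100% = median of positive control wells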
3T3 cytotox 2: NIH/3T3 (mouse) viability loss; shares compounds with T cruzi growth-1; NIH/3T3 viability, CellTiter-Glo ATP luminescence, 90 h; inhibition, % at 24.9 µM; 5,600 compounds, 56% hits; AID 651744;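 active = mean loss of cell viability signal at or above a set limit, and enough replicates individually reaching it; inconclusive = meets only the mean limit or only the replicate share; inactive = meets neither condition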;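 also: 0% = median of neutral control wells and 100% = median of positive control wells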
Numbers without * were called inactive; u = inconclusive; x = not tested or not shown; ! = not confirmed by another sample. A selection: hits, their analogues and other compounds. The true share with any hit is near 6.7%.

SMILES	Pf Dd2 growth	C diff HTS	T cruzi growth-1	T cruzi growth-2	T cruzi growth-3	NIH3T3 tox	3T3 cytotox 2
C[C@H]1CN([C@@H](C)CO)C(=O)c2c(c3ccccc3n2C)-c2ccccc2CO[C@@H]1CN(C)C	-30.7	-3.8	40.9	x	x	x	x
C[C@@H]1CN([C@H](C)CO)C(=O)c2ccccc2-c2ccccc2CO[C@@H]1CN(C)S(=O)(=O)c1ccc(C(F)(F)F)cc1	-4.2	2.1	82.9	x	x	x	x
C[C@@H]1CN([C@H](C)CO)C(=O)c2cc(/C=C/c3ccccc3)cnc2O[C@@H]1CN(C)C(=O)c1ccc2c(c1)OCO2	-7.9	4.8	x	x	x	x	x
CC(C)NC(=O)Nc1ccc2c(c1)C(=O)N([C@H](C)CO)C[C@@H](C)[C@@H](CN(C)Cc1ccc3c(c1)OCO3)O2	-6.5	4.0	x	x	x	x	x
COc1ccc(C#Cc2ccc3c(c2)O[C@@H](CN(C)C(=O)c2ccccn2)[C@H](C)CN([C@@H](C)CO)S3(=O)=O)cc1	-44.1	-3.2	x	x	x	x	x
C[C@H](CO)N1C[C@H](C)[C@H](CN(C)CC2CCCCC2)Oc2ccc(NC(=O)CCC(F)(F)F)cc2C1=O	-2.9	7.8	6.7	x	x	x	x
COc1ccc2c3c([nH]c2c1)[C@@H](CO)N(Cc1ccccc1F)CC31CCN(C(=O)C2CCC2)CC1	-75.4	0.2	x	x	x	x	x
C[C@@H](O)C#Cc1ccc([C@H]2[C@@H](CO)N3CCCCN(C(=O)c4ccc(F)cc4)C[C@H]23)cc1	-30.1	-9.2	98.9*	102.1*	14.7	-0.7	-11.6
COc1ccc(-c2ccc3c(c2)O[C@H](CN(C)C)[C@H](C)CN([C@H](C)CO)S3(=O)=O)cc1	8.7	-1.9	13.2	x	x	x	x
C[C@@H]1CN([C@H](C)CO)C(=O)c2cc(N(C)C)ccc2O[C@@H](C)CCCCO[C@@H]1CN(C)Cc1ccc(C(=O)O)cc1	34.7	3.2	8.0	x	x	x	x
C[C@@H]1CCCCO[C@@H](CN(C)C(=O)C2CCCCC2)[C@H](C)CN([C@@H](C)CO)C(=O)c2cc(NC(=O)Nc3cccc4ccccc34)ccc2O1	-2.4	-4.0	115.6*	104.2*	72.7	-15.3	8.1
C[C@@H]1CN([C@H](C)CO)C(=O)c2c(c3ccccc3n2C)-c2ccccc2CO[C@@H]1CN(C)S(=O)(=O)c1ccsc1	-5.3	-3.1	52.0	x	x	x	x
CCCC#Cc1ccc([C@H]2[C@@H](C#N)N(C(=O)C3CCC3)[C@H]2CO)cc1	-55.2	-2.3	92.6	x	x	x	x
C/C=C/c1ccc([C@@H]2[C@H](CO)N3CCCCN(S(=O)(=O)c4cccc(C)c4)C[C@@H]23)cc1	-73.9	-1.0	75.9	x	x	x	x
CCCNC(=O)C[C@@H]1CC[C@H]2[C@@H](COC[C@@H](O)CN2C(=O)Nc2ccc3c(c2)OCO3)O1	11.7	x	4.8	x	x	x	x
COc1ccc(S(=O)(=O)N(C)C[C@@H]2Oc3cc(C#CC4CCCCC4)ccc3S(=O)(=O)N([C@@H](C)CO)C[C@@H]2C)cc1	-84.0*!	0.4	110.9*!	92.3	78.1	-10.5	59.2*
Cc1ccc(S(=O)(=O)N(C)C[C@H]2Oc3c(NC(=O)Nc4ccc(C(F)(F)F)cc4)cccc3C(=O)N([C@H](C)CO)C[C@@H]2C)cc1	-62.5	10.3	84.7	x	x	x	x
COCC#Cc1ccc2c(c1)O[C@H](CN(C)S(=O)(=O)c1ccc(OC)cc1)[C@@H](C)CN([C@H](C)CO)S2(=O)=O	-29.1	0.1	x	x	x	x	x
C[C@H](CO)N1C[C@H](C)[C@@H](CN(C)Cc2ccc(-c3ccccc3)cc2)Oc2ncc(C#CCN(C)C)cc2C1=O	x	-5.1	u	108.0*	81.7	33.1	103.6*
N#Cc1cccc(-c2ccc3c(c2)[C@@H]2[C@@H](CCN2S(=O)(=O)c2ccccc2F)[C@@H](CO)N3)c1	16.4	-1.4	106.5*	98.9*	104.9*	15.2	73.4*
C[C@@H]1CN([C@H](C)CO)S(=O)(=O)c2ccc(C#CC3CCCC3)cc2O[C@@H]1CN(C)C(=O)Nc1cc(F)ccc1F	-32.6	15.5	x	x	x	x	x
C[C@H]1CN([C@@H](C)CO)C(=O)Cc2cc(NC(=O)NC3CCCCC3)ccc2O[C@H]1CN(C)Cc1ccncc1	-3.0	-1.8	13.0	x	x	x	x
Cc1noc(C)c1NC(=O)N(C)C[C@@H]1Oc2c(NS(=O)(=O)c3c(C)noc3C)cccc2C(=O)N([C@H](C)CO)C[C@@H]1C	24.9	6.1	101.6*	101.8*	10.1	12.7	-3.3
O=C(C[C@@H]1CC[C@@H](NS(=O)(=O)c2ccccc2)[C@@H](CO)O1)N1CCN(c2ccccc2)CC1	56.8	6.9	x	x	x	x	x
Cc1ccc(S(=O)(=O)Nc2ccc3c(c2)C(=O)N([C@H](C)CO)C[C@H](C)[C@H](CN(C)Cc2ccc(C(F)(F)F)cc2)O3)cc1	-10.2	x	97.1*	97.6*	61.5	12.4	102.8*
SMILES	Pf Dd2 growth	C diff HTS	T cruzi growth-1	T cruzi growth-2	T cruzi growth-3	NIH3T3 tox	3T3 cytotox 2
O=C(C[C@@H]1C=C[C@H](NC(=O)c2ccc3c(c2)OCO3)[C@H](CO)O1)NCc1ccc(Cl)cc1	17.4	2.3	46.5	x	x	x	x
CCCC#Cc1cnc2c(c1)C(=O)N([C@H](C)CO)C[C@@H](C)[C@H](CN(C)S(=O)(=O)c1cccc(OC)c1)O2	-43.9	-4.4	78.5	x	x	x	x
Cc1ccccc1-c1ccc([C@H]2[C@H]3CN(S(=O)(=O)c4cn(C)cn4)CCCCN3[C@H]2CO)cc1	24.6	6.0	113.7*	60.0	-18.9	19.4	u
C[C@@H]1CN([C@@H](C)CO)C(=O)c2cc(NC(=O)Cc3ccccc3)ccc2O[C@H]1CN(C)Cc1ccc(C(=O)Nc2ccccc2N)cc1	-67.2	-2.4	56.4	x	x	x	x
C[C@@H]1CN([C@H](C)CO)C(=O)c2cc(NC(=O)Nc3cccc4ccccc34)ccc2O[C@H]1CN(C)Cc1ccc(Oc2ccccc2)cc1	-52.7	6.8	112.5*	107.3*	93.7	27.3	16.1
C[C@H]1CN([C@@H](C)CO)C(=O)Cc2cc(NC(=O)Nc3ccccc3)ccc2O[C@@H]1CN(C)C(=O)Nc1cccc2ccccc12	-5.7	-4.9	6.2	x	x	x	x
C[C@@H]1CN([C@@H](C)CO)C(=O)c2cc(NC(=O)Nc3ccc4c(c3)OCO4)ccc2O[C@@H](C)CCCCO[C@H]1CN(C)C(=O)Cc1ccccc1	-6.0	1.9	-38.5	x	x	x	x
CC1C=NC(S(=O)(=O)N2CC[C@@H]3[C@H]2c2cc(-c4ccccc4)ccc2N(C)[C@H]3CO)=N1 (stereo partly drawn)	10.7	0.3	u	100.6*	83.6	-1.5	-10.8
O=C(CC1CC1)N1CC[C@H]2[C@H](CO)Nc3ccc(-c4ccc(F)cc4)cc3[C@H]21	24.5	-0.1	107.1*	107.7*	102.9*	-18.2	16.8
COc1ccc(NC(=O)N(C)C[C@H]2Oc3ncc(C#CCN(C)C)cc3C(=O)N([C@@H](C)CO)C[C@H]2C)cc1	16.2	-0.8	x	x	x	x	x
